AID923: qHTS Assay for Allosteric/Competitive Inhibitors of Caspase-1: Spectroscopic Profiling in AFC Spectral Region | compound fluorescence, AFC spectral region (405/520 nm) | Potency, µM (highest dose often 57.5 µM), for inactives: at the top dose fluorescence increase, usual class: activators | 75,000 compounds, 1.1% hits | AID 923, 2007; also: potency is read from the fitted curve at half-maximal effect; 0% is about no effect
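Baseline compound fluorescence (AFC region, 405 nm ex/520 nm em) taken from the intercept of kinetic reads with 50 nM caspase-1 and 5 uM Ac-WEHD-AFC; normalized to an on-plate AFC standard curve; compounds titrated up to 57 uM.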
HSD17B inh: HSD17B dehydrogenase inhibition; AID 893; 75,000 compounds, 7.6% hits; Potency, µM (doses to about 57.1 µM), for the others: at the highest dose activity change, negative = inhibition, hits mostly inhibitors; recombinant HSD17B10, NADH fluorescence kinetic;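 also: the protocol describes HADH2 (HSD17B10) and not the HSD17B4 of the title; potency is read from the fitted curve at half-maximal effect; % is scaled to controls: 0 for no effect and ±100 for the full control effect; nearly all actives have a fitted effect of over 70% in size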
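Activity followed as NADH fluorescence increase (ex 360, em 450 nm) every 30 seconds for 4 min, using final 90 uM beta-hydroxybutyryl CoA and 1 mM NAD+. Recombinant His-tagged enzyme, 20 nM, pH 9.0 Tris buffer, 15 min compound preincubation.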
CRE-bla Fsk: modulators of forskolin-stimulated CRE signaling in CHO cells; Potency, µM (top dose mostly 38.2 µM), for the others: top-dose activity change, negative = inhibition, usual class: activators; AID 662; CHO CRE-bla reporter (cAMP response element driving beta-lactamase), forskolin EC10, beta-lactamase ratio; 71,000 compounds, 2.5% hits; active = well fitted activation curve with a large enough effect in the signal ratio, with a control signal flat, not every such curve was filed as active; inconclusive = small, poorly fitted or top-dose-only effect, or effect the other way, or a change in a side signal; the % refers to the signal ratio; also: potency is read from the fitted curve at half-maximal effect; % of control where 0% means no effect
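Beta-lactamase reporter under a cAMP responsive element in CHO cells; compounds tested in titration series against EC10 NKH 477, 3 h at 37 °C. Read-out: CCF4 FRET ratio 460nm/530nm (excitation 405nm) giving %Activity, fitted to AC50.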
4-MU autofl: compounds fluorescent in 4-MU spectral region. max dye-equivalent concentration, M. 59,000 compounds, 11% hits. compound autofluorescence, 340/450 nm, 4-MU equivalents; active compounds read high; in the data active = max dye-equivalent concentration above about 10 nM; inconclusive = mostly about 1.1 nM to 9.6 nM
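Compounds in 100 mM Tris, pH 8.0, sat 15 min at room temperature before fluorescence was read at 340 nm excitation/450 nm emission; a per-plate six-point 4-MU standard curve converted signals to dye-equivalent concentration at each compound concentration.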
A350 autofl: compounds fluorescent in Alexa 350 spectral region; Compound autofluorescence, 340/450 nm, Alexa 350 dye-equivalents; active compounds read high; AID 590; max dye-equivalent concentration, M; 59,000 compounds, 11% hits; in the data active = max dye-equivalent concentration above about 10 nM; inconclusive = mostly about 1.1 nM to 9.6 nM
HADH2 inh: HADH2 (human) dehydrogenase inhibition | Q99714 | recombinant HADH2, NADH fluorescence, beta-hydroxybutyryl-CoA | Potency, µM (highest dose often 57.1 µM), for inactives: at the top dose activity change, negative = inhibition, most hits filed as inhibitors | 73,000 compounds, 3.4% hits | AID 886; also: potency is read from the fitted curve at half-maximal effect; % is scaled to controls: 0 for no effect and ±100 for the full control effect; nearly all actives have a fitted effect of over 60% in size
Target sequence (Q99714 whole entry, looked up, one chain of several): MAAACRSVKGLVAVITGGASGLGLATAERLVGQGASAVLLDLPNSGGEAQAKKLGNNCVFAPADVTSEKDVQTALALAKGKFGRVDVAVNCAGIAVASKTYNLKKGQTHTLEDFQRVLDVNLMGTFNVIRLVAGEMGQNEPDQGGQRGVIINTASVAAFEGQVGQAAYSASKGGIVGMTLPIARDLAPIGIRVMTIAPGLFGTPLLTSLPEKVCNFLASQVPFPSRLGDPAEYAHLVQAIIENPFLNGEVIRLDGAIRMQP
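Buffer 100 mM Tris-HCl pH 9.0/0.01% Tween-20; HADH2 20 nM; NAD+ 1 mM; beta-hydroxybutyryl-CoA 90 uM (all final). 15 min cpd preincubation, RT.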
The depositor's hits bear a star; [ ] = dose if it differs, or a comment. An excerpt weighted towards active compounds, which were near 14% of everything screened. Unless noted, calls follow the shape of the dose curve; as a rule, active = well fitted curve in the direction sought with a large enough effect; inconclusive = small, poorly fitted or top-dose-only effect, or another doubt; inactive = no such curve, though single readings can be large; an effect the other way counts as inactive or inconclusive.

How did O=c1[nH]c(=O)n(Cc2ccccc2)c(O)c1C=Nc1ccc(CN2CCOCC2)cc1 do in these assays?
AID923: 5%; HSD17B inh: inconclusive; CRE-bla Fsk: inconclusive; 4-MU autofl: 1.6e-07M*; A350 autofl: 2e-07M*; HADH2 inh: inconclusive

What do the screens show for `O=C(NC1(C(F)(F)F)Oc2ccccc2O1)N1CCC2(CC1)OCCO2`?
AID923: 1%; HSD17B inh: inconclusive; CRE-bla Fsk: inconclusive; 4-MU autofl: inactive; A350 autofl: inactive; HADH2 inh: 2.5µM*

What do the screens show for `COc1ccc2c(c1OC)C(=O)OC2C1c2cc3c(cc2CCN1C)OCO3` (stereo not given)?
AID923: 1%; HSD17B inh: inconclusive; CRE-bla Fsk: -5%; HADH2 inh: 7%

How did ClP(Cl)(Cl)(Cl)Cl do in these assays?
AID923: -2%; HSD17B inh: -17%; CRE-bla Fsk: -11%; HADH2 inh: -8%

Results for C[C@@H]1Cc2cc3c(cc2C(c2ccc(N)cc2)=NN1)OCO3 ?
AID923: -1%; HSD17B inh: 6%; CRE-bla Fsk: 9%; 4-MU autofl: inactive; A350 autofl: inactive; HADH2 inh: inconclusive

What do the screens show for `COC(=O)c1ccccc1N`?
AID923: -1%; HSD17B inh: 32µM*; CRE-bla Fsk: -3%; HADH2 inh: -20%

Results for CC(C)[C@@]1(NC(=O)[C@@H]2C[C@H]3c4cccc5[nH]cc(c45)C[C@@H]3N(C)C2)O[C@]2(O)[C@H]3CCCN3C(=O)[C@H](Cc3ccccc3)N2C1=O ?
AID923: 5%[25.7 µM]; HSD17B inh: -1%[25.6 µM]; CRE-bla Fsk: -18%[17.1 µM]; 4-MU autofl: inactive; A350 autofl: inactive; HADH2 inh: 2%[25.6 µM]

Results for O=C(O)C(Cl)Br (stereo not given) ?
AID923: 3%; HSD17B inh: -1%; CRE-bla Fsk: -4%; HADH2 inh: -13%

What do the screens show for `COc1cc(CCN)c(OC)c(OC)c1`?
AID923: -2%[11.5 µM]; HSD17B inh: 3%[11.4 µM]; CRE-bla Fsk: 4%[7.6 µM]; 4-MU autofl: inactive; A350 autofl: inactive; HADH2 inh: 0%[11.4 µM]

Results for C=CCOC(=O)c1ccccc1N ?
AID923: 5%; HSD17B inh: 32µM*; CRE-bla Fsk: 2%; HADH2 inh: 40µM*

How did Nc1ccccc1O.O.O=C(O)[C@H]1[O][Sb][O][C@H]1C(=O)O do in these assays?
AID923: -4%[11.5 µM]; HSD17B inh: -6%[11.4 µM]; CRE-bla Fsk: 9%[7.6 µM]; 4-MU autofl: inconclusive; A350 autofl: inconclusive; HADH2 inh: -10%[11.4 µM]

What do the screens show for `CC(C)(C)c1cc(C=C(C#N)C#N)cc(C(C)(C)C)c1O`?
AID923: -2%; HSD17B inh: 25µM*; CRE-bla Fsk: inconclusive; 4-MU autofl: inactive; A350 autofl: inactive; HADH2 inh: 16µM*

Results for COc1ccc(CC2c3cc(OC)c(OC)cc3CCN2C)cc1OC (stereo not given) ?
AID923: 4%; HSD17B inh: inconclusive; CRE-bla Fsk: inconclusive; 4-MU autofl: 3.8e-08M*; A350 autofl: 3.6e-08M*; HADH2 inh: -6%

How did CC1CCCCN1CC(=O)c1ccc2cc[nH]c2c1 (stereo not given) do in these assays?
AID923: 4%; HSD17B inh: 32µM*; CRE-bla Fsk: inconclusive; HADH2 inh: inconclusive

What do the screens show for `N[C@H](Cc1ccccc1)c1nn[nH]n1`?
AID923: 0%[11.5 µM]; HSD17B inh: 2%[11.4 µM]; CRE-bla Fsk: -9%[7.6 µM]; 4-MU autofl: inactive; A350 autofl: inactive; HADH2 inh: 14%[11.4 µM]

How did COc1cccc(-c2cc(C(F)(F)F)n3nc(C(=O)N4CCC5(CC4)OCCO5)cc3n2)c1 do in these assays?
AID923: 1%; HSD17B inh: 0%; CRE-bla Fsk: inconclusive; 4-MU autofl: 1.1e-08M*; A350 autofl: 1.4e-08M*; HADH2 inh: -2%

What do the screens show for `O=C(NC1(C(F)(F)F)Oc2ccc(Cl)cc2O1)N1CCC2(CC1)OCCO2` (stereo not given)?
AID923: 0%; HSD17B inh: inconclusive; CRE-bla Fsk: inconclusive; 4-MU autofl: inactive; A350 autofl: inactive; HADH2 inh: 7.9µM*
